Measurements published in PubChem BioAssay (NCATS).
Records with an inconclusive call do not appear. Activity calls are given as the source filed them. Calls follow the shape of the dose curve; as a rule, active = well fitted inhibition curve with a large enough effect; inconclusive = small, poorly fitted or top-dose-only effect; inactive = flat fitted curve, though single readings scatter.

Assays:
Test in all cases: qHTS profiling for inhibitors of Plasmodium falciparum proliferation (AID 504749); also: nearly all actives have a fitted effect of over 60% in size
Details in all cases: P. falciparum in erythrocytes, SYBR Green DNA, 72 h; series mostly up to 28.7 µM
CP291 = test system: CP291
Method in brief: (§1)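 Infected RBCs, 0.3% parasitemia/2.5% Hct final; cpd 72 h, 37 C, 5% CO2; lysis buffer with saponin/triton/SYBR Green I, o/n RT dark; FI 485/535; norm. to artemisinin (0.29 uM) and DMSO.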

CP297 = test system: CP297
Method in brief: as §1

CP305 = test system: CP305
Method in brief: as §1

CP315 = test system: CP315
Method in brief: as §1

CP325 = test system: CP325
Method in brief: as §1

CP329 = test system: CP329
Method in brief: as §1

CP335 = test system: CP335
Method in brief: as §1

DFO2036 = test system: DFO2036
Method in brief: as §1

DIV14 = test system: DIV14
Method in brief: as §1

DIV17 = test system: DIV17
Method in brief: as §1

DIV30 = test system: DIV30
Method in brief: as §1

Dd2 = test system: Dd2
Method in brief: as §1

ECU = test system: ECU
Method in brief: as §1

FAB9 = test system: FAB9
Method in brief: as §1

GB4 = test system: GB4
Method in brief: as §1

HB3 = test system: HB3
Method in brief: as §1

ICS = test system: ICS
Method in brief: as §1

JCK = test system: JCK
Method in brief: as §1

N140 = test system: N140
Method in brief: as §1

P93_24 = test system: P93_24
Method in brief: as §1

Measured: Potency

Cc1c(N(C)CS(=O)(=O)O)c(=O)n(-c2ccccc2)n1C
inactive: all assays above

O=C(Nc1ccc(Cl)c(Cl)c1)C1CC1
inactive: all assays above

CC(=O)Nc1c(I)cc(I)c(C(=O)O)c1I
not listed: P93_24
inactive: all other assays above

CCN(CC)C(=O)N1CCN(C)CC1
inactive: all assays above

C[C@]12CCC(=O)C=C1CC[C@H]1[C@@H]3CC[C@](O)(C(=O)CO)[C@@]3(C)C[C@H](O)[C@@]12F
inactive: all assays above

Cc1cc(=O)n(-c2ccccc2)n1C
inactive: all assays above

NCCC(O)(P(=O)(O)O)P(=O)(O)O
inactive: all assays above

CC(C)COC(=O)OCN1C(=O)CN(CCN2CC(=O)N(COC(=O)OCC(C)C)C(=O)C2)CC1=O
inactive: all assays above

Nc1ccc(/C=C/c2ccc(N)cc2S(=O)(=O)O)c(S(=O)(=O)O)c1
inactive: all assays above

C1CCc2nnnn2CC1
inactive: all assays above

NCCCC[C@H](N[C@@H](CCc1ccccc1)C(=O)O)C(=O)N1CCC[C@H]1C(=O)O
inactive: all assays above

CN1C(CCl)Nc2cc(Cl)c(S(N)(=O)=O)cc2S1(=O)=O (centres undefined)
inactive: all assays above

COc1c2occc2c(OC)c2c(=O)cc(C)oc12
inactive: all assays above
